# The source made the active and inactive calls.
# Key:
# [1] = optical density shifts of acrAB sulA E. coli – strain DRC41, OD650, 48 h, E. coli filamentation inducer project, primary screen (AID 1152); settings: higher = more signal, called active from +8 up or from −8 down;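 note: E. coli MC1000 strain DRC41 lacking acrAB efflux pump and sulA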
# [2] = probe aLefty1 binding on compound microarray – biochemical, small-molecule microarray, 635/667 nm fluorescence, primary screen (AID 1153); settings: higher = more signal;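 note: score merges spot fluorescence with signal-to-noise ratio from the scanned slide images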
# [3] = plasmodial surface anion channel blockers, osmotic lysis – cell-based, P. falciparum Indochina, OD700, 1 h, primary screen (AID 1154); settings: P. falciparum Indochina infected RBC osmotic lysis, higher = more signal, called active from +8 up or from −8 down
# [4] = plasmodial surface anion channel blockers, osmotic lysis – cell-based, P. falciparum Indochina, OD700, 2 h, primary screen (AID 1155);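 note: lysis reports solute entry through the parasite surface anion channel PSAC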; settings: P. falciparum Indochina infected erythrocytes, higher = more signal, called active from +8 up or from −8 down
# [5] = changes in parasitized red cell lysis, either direction – P. falciparum Indochina, OD700, 3 h, PSAC antagonist project, primary screen (AID 1156); settings: P. falciparum-infected erythrocytes, osmotic lysis, higher = more signal, called active from +8 up or from −8 down
# [6] = plasmodial surface anion channel blockers, osmotic lysis – cell-based, P. falciparum Indochina, OD700, 18 h, primary screen (AID 1157); settings: P. falciparum Indochina infected erythrocytes, osmotic lysis OD700, 18 h; higher = more signal, called active from +8 up or from −8 down
# [7] = S6 kinase pathway phospho-S6 level changes – cell-based, A549, cytoblot, luminescence, serum-stimulated, primary screen (AID 1158); settings: 5 h, higher = more signal;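 note: serum-stimulated A549 lung adenocarcinoma cells; signal is phosphorylated S6 detected by cytoblot immunostaining with HRP secondary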
# [8] = target: NADPH oxidase 2 (Homo sapiens) (UniProt P04839); assay: compounds shifting NOX2 Amplex Red fluorescence – cell-based, HEK293-NOX2, PMA-stimulated, NOX inhibitor project, primary screen (AID 1159); settings: 45 min, higher = more signal, called active from +8 up or from −8 down; note: test concentration not given here
# NADPH oxidase 2 (Homo sapiens), sequence (P04839 whole entry, looked up): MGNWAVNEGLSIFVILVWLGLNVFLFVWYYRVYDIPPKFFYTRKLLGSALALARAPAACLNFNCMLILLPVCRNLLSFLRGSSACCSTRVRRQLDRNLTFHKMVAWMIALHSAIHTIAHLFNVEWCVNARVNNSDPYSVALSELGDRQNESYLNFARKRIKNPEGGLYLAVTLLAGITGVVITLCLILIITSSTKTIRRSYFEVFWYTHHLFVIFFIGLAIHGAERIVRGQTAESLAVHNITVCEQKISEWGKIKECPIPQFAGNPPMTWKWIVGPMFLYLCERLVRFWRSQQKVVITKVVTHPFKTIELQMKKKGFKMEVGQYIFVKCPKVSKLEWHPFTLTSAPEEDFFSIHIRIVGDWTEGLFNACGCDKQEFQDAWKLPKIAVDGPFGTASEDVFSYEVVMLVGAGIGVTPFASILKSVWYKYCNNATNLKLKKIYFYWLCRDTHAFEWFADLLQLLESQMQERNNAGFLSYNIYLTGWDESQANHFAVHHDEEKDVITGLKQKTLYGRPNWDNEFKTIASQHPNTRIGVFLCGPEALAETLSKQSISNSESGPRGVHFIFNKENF
# [9] = target: NADPH oxidase 4 (Homo sapiens) (UniProt Q9NPH5); assay: compounds shifting NOX4 Amplex Red fluorescence – cell-based, HEK293-NOX4, tetracycline-induced, NOX inhibitor project, primary screen (AID 1160); settings: HEK293-NOX4, Amplex Red H2O2 fluorescence, 45 min; higher = more signal, called active from +8 up or from −8 down
# NADPH oxidase 4 (Homo sapiens), sequence (Q9NPH5 whole entry, looked up): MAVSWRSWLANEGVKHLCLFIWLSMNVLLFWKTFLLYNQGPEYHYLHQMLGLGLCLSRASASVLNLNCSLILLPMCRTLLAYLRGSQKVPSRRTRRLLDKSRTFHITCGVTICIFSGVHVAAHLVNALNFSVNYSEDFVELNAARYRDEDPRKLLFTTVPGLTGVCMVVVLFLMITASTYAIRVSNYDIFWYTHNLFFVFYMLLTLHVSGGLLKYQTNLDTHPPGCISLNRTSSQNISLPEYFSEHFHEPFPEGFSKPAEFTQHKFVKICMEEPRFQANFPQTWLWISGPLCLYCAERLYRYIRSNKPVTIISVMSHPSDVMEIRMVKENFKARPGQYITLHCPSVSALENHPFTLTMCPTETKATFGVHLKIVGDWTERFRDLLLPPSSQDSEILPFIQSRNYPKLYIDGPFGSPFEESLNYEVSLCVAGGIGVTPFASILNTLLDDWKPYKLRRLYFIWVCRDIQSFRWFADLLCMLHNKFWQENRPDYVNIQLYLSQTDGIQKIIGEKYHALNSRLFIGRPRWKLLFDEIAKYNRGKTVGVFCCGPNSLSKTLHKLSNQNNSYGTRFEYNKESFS
# [10] = target: NADPH oxidase 5 (Homo sapiens) (UniProt Q96PH1); assay: compounds shifting NOX5 Amplex Red fluorescence – cell-based, HEK293-NOX5, NOX inhibitor project, primary screen (AID 1161); settings: HEK293-NOX5, ionomycin, 45 min, higher = more signal
# NADPH oxidase 5 (Homo sapiens), sequence (Q96PH1 whole entry, looked up): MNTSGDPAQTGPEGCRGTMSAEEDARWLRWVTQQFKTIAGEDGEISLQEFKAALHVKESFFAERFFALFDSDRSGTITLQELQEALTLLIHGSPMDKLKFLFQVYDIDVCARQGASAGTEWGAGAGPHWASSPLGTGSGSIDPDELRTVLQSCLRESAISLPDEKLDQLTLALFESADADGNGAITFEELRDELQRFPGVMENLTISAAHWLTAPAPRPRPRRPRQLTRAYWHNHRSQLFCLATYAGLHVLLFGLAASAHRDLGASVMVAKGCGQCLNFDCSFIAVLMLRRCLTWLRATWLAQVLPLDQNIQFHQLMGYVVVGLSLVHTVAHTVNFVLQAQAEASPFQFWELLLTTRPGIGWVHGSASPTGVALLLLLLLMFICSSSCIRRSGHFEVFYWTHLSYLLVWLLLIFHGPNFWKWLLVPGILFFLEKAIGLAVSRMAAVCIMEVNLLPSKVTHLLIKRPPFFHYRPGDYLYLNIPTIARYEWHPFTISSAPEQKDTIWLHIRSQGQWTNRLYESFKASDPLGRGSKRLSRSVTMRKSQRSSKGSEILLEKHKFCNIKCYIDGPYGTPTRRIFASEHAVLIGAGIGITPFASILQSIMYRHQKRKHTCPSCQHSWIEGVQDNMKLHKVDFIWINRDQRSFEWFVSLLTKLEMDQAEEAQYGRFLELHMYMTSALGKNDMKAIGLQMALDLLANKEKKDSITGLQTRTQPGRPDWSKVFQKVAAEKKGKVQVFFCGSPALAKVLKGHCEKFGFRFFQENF
SMILES,z-score [1],composite z-score [2],z-score [3],z-score [4],z-score [5],z-score [6],z-score [7],z-score [8],z-score [9],z-score [10]
Cc1ccc(S[C@]2(C(=O)NC3CC3)CC(=O)N(C3Cc4ccccc4C3)[C@@H]2c2ccc(CO)cc2I)cc1,0.933 (inactive),0.227,5.18 (inactive),0.943 (inactive),0.202 (inactive),0.254 (inactive),-0.256,1.94 (inactive),-2.66 (inactive),1.41
COC(=O)C(CC#Cc1ccc2c(c1)[C@]1(C(=O)N2)[C@H](C(=O)N2CCN(c3ncccn3)CC2)[C@H]2C(=O)O[C@H](c3ccccc3)[C@H](c3ccccc3)N2[C@@H]1c1ccc(O)cc1)C(=O)OC,-0.442 (inactive),1.93,1.85 (inactive),0.89 (inactive),0.804 (inactive),0.0729 (inactive),-0.339,1.52 (inactive),-0.566 (inactive),0.665
CCCCCCCCCCC(O)C1C=CC2C(=O)N(C)C(=O)C2N1Nc1ccccc1 (stereo not given),-2.27 (inactive),-0.206,8.71 (active),3.03 (inactive),0.156 (inactive),2.84 (inactive),-1.28,-0.433 (inactive),-4.22 (inactive),-1.7
CC(C)C[C@@H]1NC(=O)[C@@H]2C[C@H](C(=O)NCCCCCCNC(=O)CS)[C@H](c3ccc(O)cc3)N2C1=O,0.81 (inactive),0.197,4.25 (inactive),-0.506 (inactive),0.75 (inactive),-1.54 (inactive),0.0377,0.569 (inactive),0.943 (inactive),-0.706
C=CCNC(=O)[C@H]1[C@@H]2C(=O)O[C@@H](c3ccccc3)[C@@H](c3ccccc3)N2[C@@H](c2ccc(O)cc2)[C@]12C(=O)Nc1ccc(C#CCC(C(=O)OC)C(=O)OC)cc12,0.824 (inactive),-0.188,8.47 (active),1.51 (inactive),0.416 (inactive),0.432 (inactive),0.0591,1.82 (inactive),0.194 (inactive),1.93
O=C1C2C=CC(C(O)C(c3ccccc3)c3ccccc3)N(Nc3ccccc3F)C2C(=O)N1c1ccccc1 (stereo not given),-1.6 (inactive),0.235,2.23 (inactive),1.25 (inactive),0.663 (inactive),0.852 (inactive),-0.799,-1.34 (inactive),-2.28 (inactive),-1.87
C=C(C(=O)CC[C@@H](OC(=O)c1ccccc1-c1ccccc1C(=O)O)c1cccc(OCCO)c1)C(C)C,0.272 (inactive),0.262,4.83 (inactive),0.407 (inactive),0.51 (inactive),0.233 (inactive),-0.205,3.11 (inactive),1.06 (inactive),-0.442
CC(C)(C)OC(=O)CC[C@]1(C(=O)N2CCOCC2)COC(c2ccc(OCCCO)cc2)=N1,1.54 (inactive),0.0429,20.8 (active),4.54 (inactive),0.384 (inactive),1.18 (inactive),0.359,-1.16 (inactive),0.324 (inactive),-1.06
COCCOC(=O)N1C(=O)[C@@]2(c3cc(C#CCC(C(=O)OC)C(=O)OC)ccc31)[C@H](c1ccc(O)cc1)N1[C@H](c3ccccc3)[C@H](c3ccccc3)OC(=O)[C@H]1[C@@H]2C(=O)N1CCc2cc(OC)c(OC)cc2C1,0.904 (inactive),-0.149,0.442 (inactive),0.0876 (inactive),0.328 (inactive),0.394 (inactive),0.161,1.94 (inactive),0.336 (inactive),1.23
O=C1O[C@H](c2ccccc2)[C@H](c2ccccc2)N2[C@H]1[C@@H](C(=O)O)[C@]1(C(=O)Nc3ccccc31)[C@H]2c1ccc(OCCO)cc1,0.368 (inactive),0.183,3.81 (inactive),0.173 (inactive),-0.776 (inactive),0.124 (inactive),-0.412,0.388 (inactive),1.09 (inactive),0.958
CCOC(=O)C[C@H]1[C@H](OC(=O)c2cc3ccccc3oc2=O)[C@@H](NC(=O)Cc2ccc(OC)cc2)c2cc(OCCCO)ccc2N1C(=O)Cc1ccc(OC)cc1,0.983 (inactive),1.28,6.34 (inactive),-1.26 (inactive),-0.456 (inactive),-2.42 (inactive),1.32,1.38 (inactive),1.52 (inactive),0.991
CC(C)c1ccc(NN2C(C(O)c3ccccc3)C=CC3C(=O)N(c4ccccc4)C(=O)C32)cc1 (stereo not given),0.2 (inactive),0.395,4.51 (inactive),1.97 (inactive),0.506 (inactive),1.42 (inactive),-0.396,-0.365 (inactive),-2.49 (inactive),-2.48

# From PubChem BioAssay
